Data as given in the supplement of paper PMC10849652.
Of roughly 7,900 targets only a part is listed; those with a hit were picked by preference. About 0.6% of all pairs of compound and target were hits.

How the values were obtained:
Assay in all cases: log2 fold change, soluble protein after heating vs DMSO (PISA); higher = thermal stabilisation; K562 cells, 10 uM, 30 min; active = over 0.2 and 3.5 SD of the protein, either way, in both replicates (recomputed)
[1] = compound: COC1=CC=C(C=C1)CN2C=CC3=C2C=C(C=C3)C(=O)NO
Summary of the method: (§1)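 Soluble protein was quantified by TMTpro 16plex LC-MS/MS after channel sums were equalised. It was obtained as the supernatant after 21,000xg for 90 min from pooled aliquots of K562 cells (2×10^6 cells/mL, 10 μM compound, 30 min) heated for 3 min across 48°C-58°C and extracted in PBS with 0.5% NP-40 at 4°C. Thermal stability values are relative to control samples and come from duplicates. They are given as log2 fold changes.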

filanesib = compound: CON(C)C(=O)N1N=C(c2cc(F)ccc2F)S[C@@]1(CCCN)c1ccccc1 [filanesib]
Summary of the method: as §1

zotarolimus = compound: CO[C@H]1C[C@@H]2CC[C@@H](C)[C@@](O)(O2)C(=O)C(=O)N2CCCC[C@H]2C(=O)O[C@H]([C@H](C)C[C@@H]2CC[C@H](n3cnnn3)[C@H](OC)C2)CC(=O)[C@H](C)/C=C(\C)[C@@H](O)[C@@H](OC)C(=O)[C@H](C)C[C@H](C)/C=C/C=C/C=C/1C [zotarolimus]
Summary of the method: as §1

idasanutlin = compound: COc1cc(C(=O)O)ccc1NC(=O)[C@@H]1N[C@@H](CC(C)(C)C)[C@](C#N)(c2ccc(Cl)cc2F)[C@H]1c1cccc(Cl)c1F [idasanutlin]
Summary of the method: as §1

alisertib = compound: COc1cc(Nc2ncc3c(n2)-c2ccc(Cl)cc2C(c2c(F)cccc2OC)=NC3)ccc1C(=O)O [alisertib]
Summary of the method: as §1

[2] = compound: COc1cc2nc(-c3cc(F)ccc3O)nc(N[C@@H]3CNC[C@H]3C(C)(C)O)c2cc1OC
Summary of the method: as §1

gefitinib = compound: COc1cc2ncnc(Nc3ccc(F)c(Cl)c3)c2cc1OCCCN1CCOCC1 [gefitinib]
Summary of the method: as §1

[3] = compound: COc1cccc2cc(-c3nc([C@H]4CC[C@H](C(=O)O)CC4)n4ncnc(N)c34)[nH]c12
Summary of the method: as §1

lapatinib = compound: CS(=O)(=O)CCNCc1ccc(-c2ccc3ncnc(Nc4ccc(OCc5cccc(F)c5)c(Cl)c4)c3c2)o1 [lapatinib]
Summary of the method: as §1

pictilisib = compound: CS(=O)(=O)N1CCN(Cc2cc3nc(-c4cccc5[nH]ncc45)nc(N4CCOCC4)c3s2)CC1 [pictilisib]
Summary of the method: as §1

[4] = compound: CS(=O)(=O)c1ccc(-c2cnc(N)c(C(=O)Nc3ccccc3)n2)cc1
Summary of the method: as §1

crizotinib = compound: C[C@@H](Oc1cc(-c2cnn(C3CCNCC3)c2)cnc1N)c1c(Cl)ccc(F)c1Cl [crizotinib]
Summary of the method: as §1

[5] = compound: C[C@@H]1COCCN1C2=NC(=NC(=C2)C3(CC3)S(=O)(=O)C)C4=C5C=CNC5=CC=C4
Summary of the method: as §1

[6] = compound: C[C@H](C1=CC=C(C=C1)C(=O)NC2=C3C=CNC3=NC=C2)N
Summary of the method: as §1

duvelisib = compound: C[C@H](Nc1ncnc2nc[nH]c12)c1cc2cccc(Cl)c2c(=O)n1-c1ccccc1 [duvelisib]
Summary of the method: as §1

gandotinib = compound: Cc1cc(Nc2cc(CN3CCOCC3)c3nc(C)c(Cc4ccc(Cl)cc4F)n3n2)n[nH]1 [gandotinib]
Summary of the method: as §1

tozasertib = compound: Cc1cc(Nc2cc(N3CCN(C)CC3)nc(Sc3ccc(NC(=O)C4CC4)cc3)n2)n[nH]1 [tozasertib]
Summary of the method: as §1

[7] = compound: Cc1cc(SCc2sc(-c3ccc(C(F)(F)F)cc3)nc2C)ccc1OCC(=O)O
Summary of the method: as §1

doramapimod = compound: Cc1ccc(-n2nc(C(C)(C)C)cc2NC(=O)Nc2ccc(OCCN3CCOCC3)c3ccccc23)cc1 [doramapimod]
Summary of the method: as §1

ispinesib = compound: Cc1ccc(C(=O)N(CCCN)[C@@H](c2nc3cc(Cl)ccc3c(=O)n2Cc2ccccc2)C(C)C)cc1 [ispinesib]
Summary of the method: as §1

Measured: log2 fold change

TPR (UniProt P12270)
active: crizotinib 0.297 | tozasertib 0.349
inactive: [1] -0.048 | filanesib 0.115 | zotarolimus 0.049 | idasanutlin 0.055 | alisertib -0.076 | [2] 0.065 | gefitinib -0.056 | [3] -0.06 | lapatinib 0.044 | pictilisib 0.036 | [4] -0.03 | [5] 0.013 | [6] -0.083 | duvelisib 0.017 | gandotinib 0.008 | [7] -0.027 | doramapimod 0.037 | ispinesib 0.223

VRK2 (UniProt Q86Y07)
inactive: [1] -0.009 | filanesib 0.075 | zotarolimus 0 | idasanutlin -0.066 | alisertib 0.042 | [2] 0.003 | gefitinib 0.018 | [3] -0.027 | lapatinib -0.003 | pictilisib -0.06 | [4] 0.048 | crizotinib -0.16 | [5] 0.015 | duvelisib -0.01 | gandotinib -0.08 | tozasertib -0.057 | [7] 0.012 | doramapimod 0.026 | ispinesib -0.115
active: [6] 0.472

TMEM120A (UniProt Q9BXJ8)
inactive: [1] -0.2 | filanesib -0.049 | zotarolimus 0.038 | idasanutlin -0.217 | alisertib -0.08 | [2] -0.08 | gefitinib 0.113 | [3] -0.02 | lapatinib 0.06 | pictilisib -0.094 | [4] -0.137 | crizotinib 0.096 | [5] 0.175 | [6] -0.11 | duvelisib -0.009 | gandotinib -0.125 | tozasertib -0.01 | [7] -0.055 | doramapimod -0.077 | ispinesib 0.033

TNFRSF8 (UniProt P28908)
inactive: [1] 0.019 | filanesib 0.11 | zotarolimus -0.019 | idasanutlin 0.04 | alisertib -0.011 | [2] 0.074 | gefitinib 0.067 | [3] 0 | lapatinib 0.003 | pictilisib 0.047 | [4] 0.051 | crizotinib 0.15 | [5] 0.009 | [6] -0.073 | duvelisib 0.027 | gandotinib 0.012 | tozasertib -0.05 | [7] -0.063 | doramapimod -0.011 | ispinesib 0.029

UGDH (UniProt O60701)
Chain of UniProt O60701 (O60701 whole entry, looked up): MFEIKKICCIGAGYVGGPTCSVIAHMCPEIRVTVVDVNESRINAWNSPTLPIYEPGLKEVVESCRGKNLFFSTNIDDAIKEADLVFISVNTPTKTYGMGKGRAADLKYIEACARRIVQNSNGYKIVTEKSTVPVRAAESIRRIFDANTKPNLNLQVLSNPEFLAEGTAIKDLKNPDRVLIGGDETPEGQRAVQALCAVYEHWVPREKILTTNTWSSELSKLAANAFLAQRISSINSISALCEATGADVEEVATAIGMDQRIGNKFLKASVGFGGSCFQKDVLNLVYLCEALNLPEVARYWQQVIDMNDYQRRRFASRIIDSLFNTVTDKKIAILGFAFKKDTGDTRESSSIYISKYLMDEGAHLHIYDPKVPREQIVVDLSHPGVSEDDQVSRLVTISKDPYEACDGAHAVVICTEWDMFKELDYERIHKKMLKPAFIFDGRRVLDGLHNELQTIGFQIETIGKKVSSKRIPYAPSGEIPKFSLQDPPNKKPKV
inactive: [1] 0.164 | filanesib 0.001 | zotarolimus 0.053 | idasanutlin -0.043 | alisertib 0.067 | [2] 0.04 | gefitinib 0.118 | [3] 0.059 | lapatinib -0.036 | pictilisib 0.022 | [4] -0.106 | crizotinib 0.079 | [5] 0.041 | [6] -0.161 | duvelisib 0.061 | gandotinib -0.064 | tozasertib 0.046 | [7] 0.049 | doramapimod -0.106 | ispinesib 0.165

XRCC6 (UniProt P12956)
Chain of UniProt P12956 (P12956 whole entry, looked up): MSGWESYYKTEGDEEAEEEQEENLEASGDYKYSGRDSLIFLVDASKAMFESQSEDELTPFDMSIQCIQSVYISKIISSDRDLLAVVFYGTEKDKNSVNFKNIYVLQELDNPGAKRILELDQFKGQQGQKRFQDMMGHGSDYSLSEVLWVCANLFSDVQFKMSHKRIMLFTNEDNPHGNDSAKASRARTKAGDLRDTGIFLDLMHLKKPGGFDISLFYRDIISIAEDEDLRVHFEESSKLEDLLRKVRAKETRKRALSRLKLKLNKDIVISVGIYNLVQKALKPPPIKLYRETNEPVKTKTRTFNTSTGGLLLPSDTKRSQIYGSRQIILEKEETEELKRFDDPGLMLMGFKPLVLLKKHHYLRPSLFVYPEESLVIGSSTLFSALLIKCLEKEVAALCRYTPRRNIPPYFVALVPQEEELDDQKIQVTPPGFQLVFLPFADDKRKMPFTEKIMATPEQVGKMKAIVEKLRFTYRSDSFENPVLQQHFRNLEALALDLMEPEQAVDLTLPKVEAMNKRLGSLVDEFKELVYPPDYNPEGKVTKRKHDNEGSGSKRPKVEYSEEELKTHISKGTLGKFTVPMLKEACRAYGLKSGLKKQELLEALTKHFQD
inactive: [1] 0.006 | filanesib -0.021 | zotarolimus 0.058 | idasanutlin -0.059 | alisertib -0.014 | [2] -0.097 | gefitinib -0.01 | [3] -0.008 | lapatinib 0.013 | pictilisib -0.024 | [4] 0.013 | crizotinib -0.064 | [5] 0.088 | [6] -0.042 | duvelisib 0.016 | gandotinib -0.149 | tozasertib 0.075 | [7] 0.091 | doramapimod -0.05 | ispinesib -0.039

WDR43 (UniProt Q15061)
Chain of UniProt Q15061 (Q15061 whole entry, looked up): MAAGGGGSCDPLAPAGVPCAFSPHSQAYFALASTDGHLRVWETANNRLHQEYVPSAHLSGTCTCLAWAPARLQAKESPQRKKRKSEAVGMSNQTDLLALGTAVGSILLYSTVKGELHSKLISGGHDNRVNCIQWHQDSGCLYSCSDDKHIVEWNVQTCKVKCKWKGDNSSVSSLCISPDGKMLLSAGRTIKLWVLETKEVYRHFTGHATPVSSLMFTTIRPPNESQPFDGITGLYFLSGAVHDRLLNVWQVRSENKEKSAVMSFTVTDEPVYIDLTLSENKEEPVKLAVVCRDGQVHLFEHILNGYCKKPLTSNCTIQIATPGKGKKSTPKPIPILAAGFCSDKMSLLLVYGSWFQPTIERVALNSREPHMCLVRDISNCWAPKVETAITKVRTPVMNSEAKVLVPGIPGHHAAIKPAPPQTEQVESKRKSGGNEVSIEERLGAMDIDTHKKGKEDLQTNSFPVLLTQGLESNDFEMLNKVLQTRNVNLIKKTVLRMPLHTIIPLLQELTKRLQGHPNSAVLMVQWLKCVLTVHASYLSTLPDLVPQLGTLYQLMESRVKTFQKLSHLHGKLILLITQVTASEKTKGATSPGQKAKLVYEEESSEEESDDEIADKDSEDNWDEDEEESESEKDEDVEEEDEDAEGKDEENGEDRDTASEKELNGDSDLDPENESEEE
inactive: [1] -0.014 | filanesib -0.019 | zotarolimus -0.017 | idasanutlin -0.072 | alisertib -0.061 | [2] 0.058 | gefitinib -0.006 | [3] 0.042 | lapatinib -0.025 | pictilisib 0.06 | [4] 0.008 | crizotinib 0.08 | [5] 0.016 | [6] -0.051 | duvelisib 0.062 | gandotinib 0.009 | tozasertib -0.012 | [7] -0.053 | doramapimod -0.035 | ispinesib 0.081

TRAPPC13 isoform 5 (UniProt A5PLN9)
Chain of UniProt A5PLN9 (A5PLN9 whole entry, looked up): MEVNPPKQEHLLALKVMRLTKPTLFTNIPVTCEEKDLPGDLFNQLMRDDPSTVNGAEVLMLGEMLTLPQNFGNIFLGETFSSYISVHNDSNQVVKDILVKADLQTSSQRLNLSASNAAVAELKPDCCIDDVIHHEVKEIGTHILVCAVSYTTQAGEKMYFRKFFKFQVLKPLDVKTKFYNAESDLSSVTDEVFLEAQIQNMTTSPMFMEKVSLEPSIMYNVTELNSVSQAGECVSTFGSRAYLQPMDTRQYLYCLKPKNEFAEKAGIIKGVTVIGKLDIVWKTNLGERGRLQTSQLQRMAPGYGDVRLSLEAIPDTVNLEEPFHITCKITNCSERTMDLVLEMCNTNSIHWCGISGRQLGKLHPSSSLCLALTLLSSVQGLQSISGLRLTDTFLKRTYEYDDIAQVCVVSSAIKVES
inactive: [1] 0.094 | filanesib 0.052 | zotarolimus 0.045 | idasanutlin -0.016 | alisertib -0.123 | [2] 0.009 | gefitinib 0.005 | [3] -0.046 | lapatinib 0.116 | pictilisib 0.015 | [4] -0.037 | crizotinib -0.054 | [5] 0.067 | [6] 0.009 | duvelisib 0.02 | gandotinib -0.007 | tozasertib -0.028 | [7] 0.087 | doramapimod 0.047 | ispinesib 0.032

WASHC5 (UniProt Q12768)
Chain of UniProt Q12768 (Q12768 whole entry, looked up): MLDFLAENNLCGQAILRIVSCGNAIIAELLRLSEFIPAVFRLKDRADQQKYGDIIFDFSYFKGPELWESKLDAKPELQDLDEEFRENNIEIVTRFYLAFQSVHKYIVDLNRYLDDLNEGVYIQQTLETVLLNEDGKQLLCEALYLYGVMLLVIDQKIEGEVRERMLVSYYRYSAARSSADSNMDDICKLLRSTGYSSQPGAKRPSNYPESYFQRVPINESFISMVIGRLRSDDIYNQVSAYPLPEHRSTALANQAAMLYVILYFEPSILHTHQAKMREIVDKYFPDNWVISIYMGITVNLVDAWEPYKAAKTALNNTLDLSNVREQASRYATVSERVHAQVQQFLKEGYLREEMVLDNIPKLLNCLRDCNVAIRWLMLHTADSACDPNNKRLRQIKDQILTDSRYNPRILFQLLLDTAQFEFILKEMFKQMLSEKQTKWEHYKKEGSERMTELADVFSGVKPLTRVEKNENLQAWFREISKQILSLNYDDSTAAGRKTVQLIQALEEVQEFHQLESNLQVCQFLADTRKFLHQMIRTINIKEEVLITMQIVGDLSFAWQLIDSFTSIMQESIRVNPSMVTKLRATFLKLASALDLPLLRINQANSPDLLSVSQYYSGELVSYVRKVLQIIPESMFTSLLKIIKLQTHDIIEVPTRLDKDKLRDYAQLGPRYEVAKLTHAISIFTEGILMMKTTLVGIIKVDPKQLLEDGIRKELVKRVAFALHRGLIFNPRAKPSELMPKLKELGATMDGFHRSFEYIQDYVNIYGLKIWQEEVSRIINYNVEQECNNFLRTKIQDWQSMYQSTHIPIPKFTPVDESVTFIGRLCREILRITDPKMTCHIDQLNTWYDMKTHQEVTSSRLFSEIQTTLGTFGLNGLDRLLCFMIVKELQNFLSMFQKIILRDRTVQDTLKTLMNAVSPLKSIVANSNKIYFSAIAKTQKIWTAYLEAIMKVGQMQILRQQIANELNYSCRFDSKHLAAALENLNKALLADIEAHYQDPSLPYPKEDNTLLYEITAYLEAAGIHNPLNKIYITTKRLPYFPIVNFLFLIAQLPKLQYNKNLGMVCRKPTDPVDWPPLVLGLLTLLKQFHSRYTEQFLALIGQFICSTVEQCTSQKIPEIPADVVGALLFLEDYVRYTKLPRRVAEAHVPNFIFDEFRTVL
inactive: [1] -0.059 | filanesib -0.017 | zotarolimus 0.043 | idasanutlin 0.034 | alisertib -0.088 | [2] 0.083 | gefitinib 0.044 | [3] -0.021 | lapatinib -0.024 | pictilisib -0.05 | [4] -0.023 | crizotinib -0.133 | [5] -0.068 | [6] 0.053 | duvelisib -0.034 | gandotinib -0.002 | tozasertib -0.02 | [7] 0.032 | doramapimod 0.073 | ispinesib -0.093

U2AF2 (UniProt P26368)
Chain of UniProt P26368 (P26368 whole entry, looked up): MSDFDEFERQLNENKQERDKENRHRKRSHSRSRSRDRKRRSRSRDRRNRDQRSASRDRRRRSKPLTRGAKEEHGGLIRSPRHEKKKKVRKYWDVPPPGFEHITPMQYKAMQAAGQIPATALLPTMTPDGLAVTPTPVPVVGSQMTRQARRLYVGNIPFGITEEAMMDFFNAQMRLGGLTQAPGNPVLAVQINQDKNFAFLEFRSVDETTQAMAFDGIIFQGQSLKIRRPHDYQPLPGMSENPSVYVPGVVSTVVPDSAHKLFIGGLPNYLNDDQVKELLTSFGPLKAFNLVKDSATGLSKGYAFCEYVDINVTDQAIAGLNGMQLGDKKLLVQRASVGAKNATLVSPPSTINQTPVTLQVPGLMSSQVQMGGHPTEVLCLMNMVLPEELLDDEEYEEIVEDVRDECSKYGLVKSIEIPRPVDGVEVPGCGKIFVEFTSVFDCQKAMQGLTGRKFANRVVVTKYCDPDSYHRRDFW
inactive: [1] 0.038 | filanesib 0.071 | zotarolimus 0.018 | idasanutlin 0.042 | alisertib -0.089 | [2] 0.014 | gefitinib 0.028 | [3] 0.074 | lapatinib -0.013 | pictilisib 0.013 | [4] 0.036 | crizotinib -0.101 | [5] 0.057 | [6] -0.101 | duvelisib -0.029 | gandotinib 0.036 | tozasertib 0.008 | [7] 0.063 | doramapimod -0.006 | ispinesib 0.014

WDCP (UniProt Q9H6R7)
Chain of UniProt Q9H6R7 (Q9H6R7 whole entry, looked up): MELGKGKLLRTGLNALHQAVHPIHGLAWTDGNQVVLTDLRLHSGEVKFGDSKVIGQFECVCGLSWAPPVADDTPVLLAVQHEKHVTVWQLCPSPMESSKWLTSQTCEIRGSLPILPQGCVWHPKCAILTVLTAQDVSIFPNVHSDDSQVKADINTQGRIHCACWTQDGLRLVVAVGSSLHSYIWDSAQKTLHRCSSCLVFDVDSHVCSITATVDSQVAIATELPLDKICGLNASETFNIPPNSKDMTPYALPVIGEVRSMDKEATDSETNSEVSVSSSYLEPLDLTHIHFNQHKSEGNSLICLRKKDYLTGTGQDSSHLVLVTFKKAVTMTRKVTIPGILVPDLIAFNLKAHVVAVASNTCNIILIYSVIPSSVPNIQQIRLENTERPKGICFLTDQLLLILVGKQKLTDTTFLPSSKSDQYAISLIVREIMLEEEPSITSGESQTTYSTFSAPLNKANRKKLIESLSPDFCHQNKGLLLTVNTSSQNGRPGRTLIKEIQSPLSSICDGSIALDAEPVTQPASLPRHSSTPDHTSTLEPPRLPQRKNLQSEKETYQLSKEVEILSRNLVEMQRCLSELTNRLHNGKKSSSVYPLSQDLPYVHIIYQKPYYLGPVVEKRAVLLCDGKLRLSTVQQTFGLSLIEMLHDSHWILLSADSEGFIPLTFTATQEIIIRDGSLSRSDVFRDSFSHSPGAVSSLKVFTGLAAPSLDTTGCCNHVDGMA
inactive: [1] -0.028 | filanesib -0.029 | zotarolimus 0.094 | idasanutlin -0.049 | alisertib -0.074 | [2] 0.072 | gefitinib -0.061 | [3] -0.049 | lapatinib -0.037 | pictilisib 0.126 | [4] -0.018 | crizotinib 0.079 | [5] -0.046 | [6] -0.024 | duvelisib -0.007 | gandotinib 0.047 | tozasertib 0.094 | [7] 0.084 | doramapimod 0.005 | ispinesib 0.032

VARS2, A0A0G2JL52
inactive: [1] 0.061 | filanesib -0.078 | zotarolimus 0.001 | idasanutlin -0.04 | alisertib -0.01 | [2] -0.017 | gefitinib -0.009 | [3] 0.064 | lapatinib 0.022 | pictilisib 0.024 | [4] 0.004 | crizotinib 0 | [5] 0.06 | [6] 0.018 | duvelisib 0.012 | gandotinib -0.061 | tozasertib -0.034 | [7] 0.025 | doramapimod 0.048
active: ispinesib -0.244

VWA8 (UniProt A3KMH1)
inactive: [1] -0.025 | filanesib -0.052 | zotarolimus -0.027 | idasanutlin -0.119 | alisertib -0.037 | [2] 0.006 | gefitinib 0.011 | [3] 0.077 | lapatinib 0 | pictilisib 0.01 | [4] 0.01 | crizotinib -0.058 | [5] 0.093 | [6] 0.025 | duvelisib 0.066 | gandotinib -0.038 | tozasertib -0.038 | [7] 0.094 | doramapimod -0.041 | ispinesib -0.221

TNFAIP8 isoform 4 (UniProt O95379)
Chain of UniProt O95379 (O95379 whole entry, looked up): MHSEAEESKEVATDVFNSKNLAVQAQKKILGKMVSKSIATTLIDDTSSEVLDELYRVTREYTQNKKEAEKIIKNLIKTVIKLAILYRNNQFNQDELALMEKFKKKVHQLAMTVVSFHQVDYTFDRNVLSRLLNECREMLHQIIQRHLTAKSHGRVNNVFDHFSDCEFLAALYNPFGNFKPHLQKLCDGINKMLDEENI
inactive: [1] 0.027 | filanesib -0.015 | zotarolimus 0.085 | idasanutlin -0.055 | alisertib -0.01 | [2] 0.046 | gefitinib 0.028 | [3] 0.041 | lapatinib 0.065 | pictilisib -0.027 | [4] 0.005 | crizotinib 0 | [5] 0.122 | [6] -0.099 | duvelisib 0.019 | gandotinib -0.073 | tozasertib -0.076 | [7] -0.046 | doramapimod -0.016 | ispinesib -0.046

TMEM63B (UniProt Q5T3F8)
active: ispinesib -0.312
inactive: [1] -0.125 | filanesib -0.089 | zotarolimus -0.018 | idasanutlin 0.011 | alisertib -0.037 | [2] -0.028 | gefitinib -0.03 | [3] -0.028 | lapatinib 0.032 | pictilisib 0.003 | [4] -0.127 | crizotinib 0.045 | [5] -0.042 | [6] -0.014 | duvelisib -0.085 | gandotinib -0.028 | tozasertib -0.007 | [7] 0.015 | doramapimod -0.047

TXNL4B (UniProt Q9NX01)
Chain of UniProt Q9NX01 (Q9NX01 whole entry, looked up): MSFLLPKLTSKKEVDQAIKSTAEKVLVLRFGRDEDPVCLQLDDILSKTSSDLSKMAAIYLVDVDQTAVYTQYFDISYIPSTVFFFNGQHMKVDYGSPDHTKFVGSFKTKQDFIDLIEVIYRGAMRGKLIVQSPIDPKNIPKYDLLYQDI
inactive: [1] 0.011 | filanesib -0.034 | zotarolimus -0.008 | idasanutlin -0.147 | alisertib 0.097 | [2] 0.106 | gefitinib 0.042 | [3] -0.064 | lapatinib -0.003 | pictilisib -0.003 | [4] 0.22 | crizotinib 0.309 | [6] 0.008 | duvelisib 0.083 | gandotinib -0.024 | tozasertib 0.07 | [7] 0.054 | doramapimod 0.037 | ispinesib -0.017
